Measured values published in PubChem BioAssay (Tox21).
Inconclusive results are not listed. A call without a number means that no potency is given here. Activity calls are given as the source filed them. Calls come from the whole dose curve; as a rule, active = well fitted cell-killing curve with a large enough effect in the repeat runs; inconclusive = weak or mixed curves, or effect the other way; inactive = flat fitted curve, though single readings scatter.

assay: qHTS assay to identify small molecule agonists of the sonic hedgehog signaling (Shh) pathway - cell viability counter screen (AID 1259366); settings: NIH/3T3 Gli1-Luc viability, CellTiter-Fluor, 24 h; series mostly up to 92.4 µM; note: nearly all actives have a fitted effect of over 50% in size
Procedure, shortened: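 Cells are plated at 2,000 per well and left 4hr at 37C, 5% CO2 before compound addition. After 23hr of treatment, CellTiter-Fluor reagent is added for 1hr at 37C and fluorescence is measured.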
Potency is the fitted concentration of half-maximal effect.

SMILES | Potency | viability change, negative = cytotoxic
O=C1NC(=O)c2cccc3cccc1c23 | inactive | 
O=[N+]([O-])C1(Br)COCOC1 | 43.3 µM (active) | 
Nc1c(Cl)cc(Cl)cc1[N+](=O)[O-] | inactive | 
C=C(C)c1ccccc1 | inactive | 
N[C@@H](Cc1cc(I)c(O)c(I)c1)C(=O)O | inactive | 
CCCCCc1ccco1 | inactive | 
CSCC[C@H](NC(=O)[C@H](Cc1c[nH]c2ccccc12)NC(=O)CCNC(=O)OC(C)(C)C)C(=O)N[C@@H](CC(=O)O)C(=O)N[C@@H](Cc1ccccc1)C(N)=O | inactive | 
CCCCCCOC(=O)CCCCC | inactive | 
O=C(Nc1ccc(C(=O)O)c(O)c1)c1ccccc1 | inactive | 
COC(OC)OC | inactive | 
CC(C)COC(=O)COc1cc(Cl)c(Cl)cc1Cl | inactive | 
O=c1[nH][nH]c(=O)c2cc([N+](=O)[O-])ccc12 | inactive | 
C1CCCCC1 | inactive | 
O=C(Oc1ccccc1)c1ccc2ccccc2c1O | inactive | 
COC(=O)CC(C(C)=O)C(=O)OC (stereo not given) | inactive | 
Cc1ccc(N(CCO)CCO)cc1 | inactive | 
SCCc1cnccn1 | inactive | 
O=S(=O)(O)CO | inactive | 
O=C(c1ccccc1)c1ccc(O)cc1 | inactive | 
CC(CCc1ccc(O)cc1)NCCc1ccc(O)c(O)c1 (stereo not given) | inactive | 
Oc1ccc2c(c1)Cc1ccccc1-2 | inactive | 
O=C(O)CO | inactive | 
CCC(Cl)CC(Cl)C(Cl)C(Cl)C(Cl)C(C)Cl (stereo not given) |  | -0.751% [at 19 µM] (inactive)
COc1cc(NCc2ccc3nc(N)nc(N)c3c2C)cc(OC)c1OC | 15 µM (active) | 
CC(C)COC(=O)c1ccc(O)cc1 | inactive | 
